Compounds with a hit are over-represented: about 0.9% of the library has one in this group of screens.
CDC25B CDK2 inh: human CDC25B-CDK2/CyclinA binding inhibition. HTRF CDC25B-CDK2/CyclinA binding, anti-His/anti-Flag; hits give high values. z-score (test concentration not listed). 0.72% of 94,000 active. AID 1259370; in the data active = z-score above about 3.2
HIV TAR-Tat: HIV-1 TAR-Tat binding disruption. HIV-1 TAR RNA, Tat peptide displacement FRET; hits give high values. z-score (test concentration not listed). 0.6% of 100,000 active; active = z-score of 3 or more in at least 2 runs
An asterisk follows results filed as active.

How did COc1ccc(-c2cc(=O)c3c(O)cc(O)cc3o2)cc1 do in these assays?
HIV TAR-Tat: 1.66

How did CCN(CC)c1ccc(NS(=O)(=O)c2cc(-c3cnc(C)o3)ccc2C)c(C)c1 do in these assays?
HIV TAR-Tat: -1.04

What do the screens show for `NNC(=O)Cc1csc(-c2cccc(-n3cccc3)c2)n1`?
CDC25B CDK2 inh: 16.5*

What do the screens show for `CCCCOC(=O)C1=C(C)NC2=C(C(=O)CC(c3ccccc3)C2)C1c1ccco1` (centres undefined)?
CDC25B CDK2 inh: 1.35; HIV TAR-Tat: 1.55

What do the screens show for `Cc1n[nH]c(C)c1C(C)C(=O)N1CCN(c2ccccn2)CC1` (centres undefined)?
HIV TAR-Tat: 0.73

What do the screens show for `Cn1c(C(=O)Nc2ccc(S(N)(=O)=O)cc2)cc2c(=O)n3ccccc3nc21`?
HIV TAR-Tat: 26.6*

How did CS(=O)(=O)N1CCc2cc(C(=O)NCc3ccco3)ccc21 do in these assays?
CDC25B CDK2 inh: -0.51; HIV TAR-Tat: 14.5*

What do the screens show for `Oc1ccccc1-c1nc(-c2cccs2)c(-c2cccs2)[nH]1`?
CDC25B CDK2 inh: 18.3*; HIV TAR-Tat: -0.47

Results for C=Cc1c(C)/c2[n-]/c1=C\c1[n-]c(c(CC)c1C)/C=c1\[n-]c3c(c1C)C(=O)C(C(=O)[O-])C=3c1[n-]c(c(C)c1CCC(=O)[O-])\C=2.[Cu].[Na+].[Na+] (centres undefined) ?
HIV TAR-Tat: 23.1*

What do the screens show for `CC1Oc2ccccc2N(CC(=O)Nc2nnc(Cc3cn(C)c4ccccc34)s2)C1=O` (centres undefined)?
HIV TAR-Tat: 0.94

Results for COc1ccc([C@@H]2CC(=O)c3c(O)cc(O[C@@H]4O[C@H](CO)[C@@H](O)[C@H](O)[C@H]4OC4O[C@@H](C)[C@H](O)[C@@H](O)[C@H]4O)cc3O2)cc1O (some centres undefined) ?
HIV TAR-Tat: 4.41*

How did CCC1Sc2ccc(S(=O)(=O)CCC(=O)Nc3cccnc3)cc2NC1=O (centres undefined) do in these assays?
HIV TAR-Tat: 0.21

How did O=C(CCC(=O)N1c2ccccc2NC2=C(C(=O)CCC2)C1c1ccco1)NC1CCCCC1 (centres undefined) do in these assays?
HIV TAR-Tat: 3.61*

What do the screens show for `O=C1C(Nc2ccc(F)cc2)=C(N2CCCCC2)C(=O)c2ccccc21`?
CDC25B CDK2 inh: 8.02*

What do the screens show for `Nc1cccc2nsnc12`?
CDC25B CDK2 inh: -2.09

How did O=C(O)c1ccc2c(c1)[C@@H]1C=CC[C@@H]1[C@H](c1ccccn1)N2 do in these assays?
CDC25B CDK2 inh: 6.04*

What do the screens show for `CC1CCc2c(sc(NC(=O)CCCOc3ccc(Cl)cc3)c2C(N)=O)C1` (centres undefined)?
CDC25B CDK2 inh: -7.62

What do the screens show for `COc1ccc(CNS(=O)(=O)c2cc(Br)cnc2N)cc1`?
CDC25B CDK2 inh: -2.14; HIV TAR-Tat: 0.28

Results for O=C(Nc1ccc2oc(-c3cccc(F)c3)nc2c1)c1ccc([N+](=O)[O-])o1 ?
CDC25B CDK2 inh: 2.52; HIV TAR-Tat: 22.3*

What do the screens show for `O=S(=O)(NCc1ccncc1)c1cccs1`?
CDC25B CDK2 inh: 0.04; HIV TAR-Tat: 3.75

What do the screens show for `Cc1cc(OCc2n[nH]c(=S)n2C)ccc1Cl`?
CDC25B CDK2 inh: 0.52

How did Cc1nc2sccn2c1C(=O)NN do in these assays?
CDC25B CDK2 inh: 15.1*

Results for COc1ccccc1N1CSC2=C(C#N)C(c3ccc(Br)cc3)CC(=O)N2C1 (centres undefined) ?
CDC25B CDK2 inh: 1.51; HIV TAR-Tat: -4.77

Results for CSc1sc(C(=O)NNC(=O)Nc2ccc(Cl)cc2)c2c1C1(CCC2)SCCS1 ?
CDC25B CDK2 inh: -1.46

Results for CC1=C(c2cccc(Br)c2)S(=O)(=O)NC1=NC1CCCCC1C (centres undefined) ?
CDC25B CDK2 inh: -7.87; HIV TAR-Tat: -1.06

How did Fc1ccc(F)c(Nc2nc3ccccc3c3nncn23)c1 do in these assays?
HIV TAR-Tat: 1.17

Results for CC(C)(C)NC(=O)c1cccc(N2C(=O)c3cccc([N+](=O)[O-])c3C2=O)c1 ?
CDC25B CDK2 inh: 0.16

Results for COc1cccc(O)c1O ?
HIV TAR-Tat: 13.4*

How did COc1ccc2ccccc2c1C1CC(=O)N2CN(Cc3ccccc3)CSC2=C1C#N (centres undefined) do in these assays?
CDC25B CDK2 inh: 5.38*; HIV TAR-Tat: 1.59

Results for CC(=O)NCCNC(=O)c1ccc2c(=O)[nH]c3c(C(=O)NC4CCCC4)sc(=S)n3c2c1 ?
HIV TAR-Tat: 16.4

How did CCC(O)(c1ccc(C)cc1)C(CN1CCOCC1)c1ccccc1 (centres undefined) do in these assays?
CDC25B CDK2 inh: -0.71; HIV TAR-Tat: -0.14

What do the screens show for `COCCN1C(=O)c2ccccc2C(C(=O)NCC2CCCO2)C1c1cn(C)c2ccccc12` (centres undefined)?
CDC25B CDK2 inh: -1.3

How did CC(=O)N1CCOc2ccc(S(=O)(=O)N3CCC(C(=O)NC4CCCC4)CC3)cc21 do in these assays?
HIV TAR-Tat: 17.4*

How did COc1ccc(N2CSC3=C(C#N)C(c4cc(Br)ccc4OC)CC(=O)N3C2)cc1 (centres undefined) do in these assays?
CDC25B CDK2 inh: 5.38*; HIV TAR-Tat: -0.71

How did O=C1NC(c2ccco2)c2c1n[nH]c2-c1ccco1 (centres undefined) do in these assays?
CDC25B CDK2 inh: 5.3*; HIV TAR-Tat: 2.38

How did CCCSC1=C(C#N)C(c2ccc(O)c(OCC)c2)CC(=O)N1 (centres undefined) do in these assays?
CDC25B CDK2 inh: -1.05; HIV TAR-Tat: -0.28

Results for CC(C)c1ccc(OC(=O)c2cc(-c3cccs3)on2)cc1 ?
CDC25B CDK2 inh: -0.11; HIV TAR-Tat: 1.4

What do the screens show for `Cc1c(C(=O)O)sc2ncnc(N3CCC(c4ccccc4)C3)c12` (centres undefined)?
HIV TAR-Tat: 0.4

Results for COc1cc(OC)c(NC(=O)N2CCCC2c2ccco2)cc1Cl (centres undefined) ?
CDC25B CDK2 inh: -2.8; HIV TAR-Tat: 0.62

How did Cc1ccc(-c2nn3c(C)nnc3s2)cc1 do in these assays?
CDC25B CDK2 inh: -0.67; HIV TAR-Tat: 0.49

How did O=C(CSc1ncnc2c1sc1cccc(F)c12)NCc1ccco1 do in these assays?
HIV TAR-Tat: 0.27

How did COc1ccc(C2OC(c3cc(C4CC4)nc4ccccc34)=NN2C(C)=O)c(OC)c1 (centres undefined) do in these assays?
HIV TAR-Tat: 9.21*

Results for NNC(=O)c1csc(-c2cccc(-n3cccc3)c2)n1 ?
CDC25B CDK2 inh: 16.9*

Results for Cc1ccc(NC(=O)CSc2nc(-c3ccc(Cl)cc3)nc3cc(=O)[nH]n23)cc1C ?
HIV TAR-Tat: 24.6

What do the screens show for `COC(=O)c1cc(S(=O)(=O)N2c3ccccc3CC2C)c[nH]1` (centres undefined)?
HIV TAR-Tat: 21.6*

Results for CC(C)(CC(=O)N1CCCCCC1)CC1=NS(=O)(=O)c2ccccc2N1 ?
CDC25B CDK2 inh: -2.88

How did Cc1nc2c(-c3ccc(F)cc3)c(C)nn2c(C)c1CC(=O)O do in these assays?
CDC25B CDK2 inh: -1.51; HIV TAR-Tat: -0.78

What do the screens show for `Cn1cc(S(=O)(=O)c2ccccc2)c(=O)c2cc(Cl)ccc21`?
CDC25B CDK2 inh: -2.02; HIV TAR-Tat: 2.42

How did O=[N+]([O-])c1ccc(Cl)c(SSc2cc([N+](=O)[O-])ccc2Cl)c1 do in these assays?
CDC25B CDK2 inh: -4.27

Results for O=C(Oc1ccc2c(=O)c(-c3ccccc3)coc2c1)c1ccc(F)cc1 ?
CDC25B CDK2 inh: 0.37

Screens as filed in PubChem BioAssay.
